# Measurements: PubChem BioAssay AID720488 (Milwaukee Institute for Drug Discovery, 2013)
# Out of some 16,000 compounds screened, about 960 (6%) were called active. For the sample, actives were picked, then their nearest neighbours and some compounds at random. Unmarked numbers belong to inactive results.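 How the source made its calls: active means compound fluorescence over control fluorescence at most 0.8, a quencher, or at least a set upper limit, an enhancer; inactive means ratio between 0.8 and the set upper limit.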
# Assay: Cy5 fluorescence quenchers or enhancers, artefact control for HCV NS3 helicase inhibitor project, biochemical, ChemBridge library, Cy5 readout (AID 720488)
# Settings: Cy5-dT15 DNA with NS3h, at 100 µM, actives lie on both sides, signal over control mean, under 1 quenches
row,Compound,fluorescence interference ratio
1,C=CCOc1ccccc1C=C1C(=O)NC(=O)NC1=O,0.999
2,COCCCNC(=O)CN(c1ccc(OC)cc1OC)S(=O)(=O)c1ccc(C)cc1,1.23 (active)
3,COc1ccc(N=Cc2sccc2C)c([N+](=O)[O-])c1,1.02
4,Cc1ccc(NCC(O)COc2ccc(OCC(O)CNc3ccc(C)cc3C)cc2)c(C)c1 (stereo not given),1.06
5,Cc1cccc(N2C(=O)S/C(=C/c3ccc(N(C)C)cc3)C2=O)c1,0.733 (active)
6,Cc1ccc(C2Nc3ccccc3C(=O)N2c2ccccc2)cc1 (stereo not given),0.912
7,CN1C(=O)/C(=C\c2ccccc2OCCOc2ccc(Br)cc2)SC1=S,1.14
8,O=C(Nc1ccncc1)c1cc2ccccc2o1,0.446 (active)
9,O=C(Nc1ccc(Oc2ccccc2)cc1)c1ccco1,0.978
10,CC1=NN(C(=O)c2ccc(Br)cc2)C(O)(c2ccccc2)C1 (stereo not given),0.753 (active)
11,O=C(CN1C(=O)c2ccc([N+](=O)[O-])cc2C1=O)Nc1cc(Cl)ccc1C(=O)O,0.984
12,Cc1cc(/C=N\O)c(C)n1-c1ccc(F)cc1,0.964
13,O=C(CCN1C(=O)/C(=C/c2cccs2)SC1=S)NC12CC3CC(CC(C3)C1)C2,0.998
14,O=C(Nc1ccc2oc(-c3cccc(Cl)c3Cl)nc2c1)c1ccccc1[N+](=O)[O-],1.11
15,COc1ccc(C2CC(C(F)(F)F)n3nc(C(=O)N4CCN(c5ccc(F)cc5)CC4)c(Cl)c3N2)cc1 (stereo not given),0.951
16,CCOc1ccc(C(=O)Nc2cc3nn(-c4ccc(C)cc4)nc3cc2C)cc1[N+](=O)[O-],1.04
17,Cn1cnc2c1c(=O)n(Cc1ccc(F)cc1)c(=O)n2C,1.12
18,O=C1CC2c3ccccc3C1C1C(=O)N(c3ccc(Br)cc3)C(=O)C21 (stereo not given),1.04
19,COc1ccccc1NC(=O)c1cc(Nc2ccccc2)nc2ccccc12,1.05
20,COc1ccc(C2=NN(C(C)=O)C(c3ccccc3)C2)cc1 (stereo not given),1.05
21,CCN(CC)c1ccc(C=C2C(=O)N(C)C(=O)N(C)C2=O)c(O)c1,2.02 (active)
22,CN(C(=O)COc1ccc2ccccc2c1)c1ccccc1,1.02
23,COc1ccc(Cl)cc1C(=O)N1CCN(c2cccc(Cl)c2)CC1,0.934
24,COCCOC(=O)c1c(C)oc2ccc(OCC(N)=O)cc12,1.05
25,O=Cc1ccc(/C=C2/SC(=S)N(c3cccc(Cl)c3)C2=O)cc1,1.1
